Among the data in PubChem BioAssay (NCI) are growth inhibition values, retold here.

The nature of experiment [1]: NCI Yeast Anticancer Drug Screen. Data for the rad50 strain (AID 155).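 Also: 0% = growth of vehicle-only cultures of the same strain.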 Conditions: S. cerevisiae rad50 strain growth inhibition; at 50.0 µM; hits give high values. The method in brief: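 Yeast carrying a defined DNA repair defect were exposed to test compounds, and growth was compared with vehicle-treated controls to give percent inhibition.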
The nature of experiment [2]: NCI Yeast Anticancer Drug Screen. Data for the mec2-1 strain (AID 157). Conditions: S. cerevisiae mec2-1 strain, at 50.0 µM, hits give high values. The procedure, abridged: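 Vehicle-treated cultures served as reference for growth inhibition of compound-exposed mec2-1 yeast.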
A short description of experiment [3]: NCI Yeast Anticancer Drug Screen. Data for the sgs1 mgt1 strain (AID 161).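 Also: 0% = growth of cultures given vehicle only.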 Conditions: S. cerevisiae sgs1 mgt1 strain, at 50.0 µM, hits give high values. The procedure, abridged: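 Read-out: growth inhibition vs vehicle controls. Cells: mutant yeast strain deficient in DNA damage repair.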
The nature of experiment [4]: NCI Yeast Anticancer Drug Screen. Data for the cln2 rad14 strain (AID 165).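 Also: 0% = growth equal to vehicle treated cultures.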 The following applies: S. cerevisiae cln2 rad14 strain, at 50.0 µM, hits give high values. The procedure, abridged:
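Each compound was tested on cln2 rad14 yeast. Inhibition of growth was calculated against vehicle-exposed controls.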

Experiment [5] is described as follows: NCI Yeast Anticancer Drug Screen. Data for the bub3 strain (AID 167). The following applies: S. cerevisiae bub3 mutant strain, at 50.0 µM, hits give high values. The procedure, abridged: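 Compounds were applied to a genetically altered yeast strain carrying a cell-cycle control defect. Growth inhibition was scored against vehicle-treated controls.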
A short description of experiment [6]: NCI Yeast Anticancer Drug Screen. Data for the mlh1 rad18 strain (AID 175). The following applies: S. cerevisiae mlh1 rad18 strain growth inhibition; at 50.0 µM; hits give high values. The method in brief:
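Vehicle-treated cultures served as the reference for growth inhibition in a yeast strain carrying DNA damage repair alterations exposed to each compound.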

Values joined by “and” are separate entries in the source; they are usually repeats but may differ in a detail not shown here. Identical values can stand only once. About 79,000 compounds went through this panel and 15% of them were active in at least one assay; those are over-represented in the sample as a whole. Values without a mark were called inactive. Active and inactive are the calls of the source. Rule as the data show it: active = growth inhibition above about 70%; inactive = the rest.

With `c1ccc(N2CCN(Cc3c[nH]c4ccccc34)CC2)cc1`, the growth inhibition in experiment [1] was 7.9%; in experiment [2] it was 1.9%; in experiment [3], 7.55%; in experiment [4], -26.6%; in experiment [5], 0.85%; in experiment [6], -9.6%.
`CCC[N+](CCC)(CCC)CCC.N#CC(C#N)=C([SH2+])[SH2+].N#CC(C#N)=C([SH2+])[SH2+].N#CC(C#N)=C([SH2+])[SH2+].[Cr+3]`: the growth inhibition in experiment [1] is -3.1%; in experiment [2] it was 10.2%; in experiment [3] it was 11.8%; in experiment [4], -35%; in experiment [5], 9.1%; in experiment [6], 7.5%.
With `Cn1c(=O)c2ncnnc2n(C)c1=O`, the growth inhibition was 31.6% in experiment [1]; 22.9% in experiment [2]; 27.9% in experiment [3]; 0.5% in experiment [4]; 36.8% in experiment [5]; 45.1% in experiment [6].
Regarding `Cc1ccc2ccccc2c1`, the growth inhibition in experiment [1] was 3.9%; in experiment [2], -14.5%; in experiment [3], -6.05%; in experiment [4], -3.05%; in experiment [5], 2.4%; in experiment [6], -7.35%.
As for `CC[C@@]1(O)C(=O)OCc2c1cc1n(c2=O)Cc2c-1nc1ccccc1c2Cl`, the growth inhibition is 94.9% (active) in experiment [1]; 92% (active) in experiment [2]; 63.8% in experiment [3]; 81.8% (active) in experiment [4]; -6.7% in experiment [5]; 46.3% in experiment [6].
Take `CCCCOC(=O)c1ccccc1N`: the growth inhibition in experiment [1] was -4.3%; in experiment [2], -15.5%; in experiment [3], -4.2%; in experiment [4] it was -1.85%; in experiment [5], 0.2%; in experiment [6] it was -3.6%.
For `CCCC[P+](C#Cc1ccccc1)(CCCC)CCCC`, the growth inhibition in experiment [1] was 8.65%; in experiment [2] it was 3.5%; in experiment [3], 9.5%; in experiment [4], 3.75%; in experiment [5], -3.2%; in experiment [6], 2%.
For `O=C(O)c1cc(Cc2ccc(O)c(C(=O)O)c2)ccc1O`, the growth inhibition in experiment [1] was -24.2% and -8.25%; in experiment [2], 3.15% and -18.5%; in experiment [3], -18.3% and 8.2%; in experiment [4], -0.5% and -39.9%; in experiment [5] it was -13.4% and 33.9%; in experiment [6], -23.9% and -10.8%.
As for `c1ccc(CN2C3CCCC2CC(c2ccccc2)C3)cc1` (stereo not given), the growth inhibition was 79.8% (active) in experiment [1]; 63.9% in experiment [2]; 80.3% (active) in experiment [3]; 71.8% (active) in experiment [4]; 65.7% in experiment [5]; 85.5% (active) in experiment [6].
For `NC(P(=O)(O)O)P(=O)(O)O`, the growth inhibition in experiment [1] is 4.15%; in experiment [2], -1.2%; in experiment [3], 16.7%; in experiment [4], 15.3%; in experiment [5] it was 18.4%; in experiment [6], 7.1%.
`O=[As](O)(O)c1cc(N=Nc2ccc(-c3ccc(N=Nc4cc([As](=O)(O)O)c(O)cc4O)cc3)cc2)c(O)cc1O`: the growth inhibition was 0.1% in experiment [1]; 44% in experiment [2]; 33.2% in experiment [3]; -19.7% in experiment [4]; -4.2% in experiment [5]; 25.4% in experiment [6].
Regarding `[Br][Hg][CH]1CCC2CCCC1O2` (stereo not given), the growth inhibition was 99.5% (active) in experiment [1]; 99.2% (active) in experiment [2]; 99.5% (active) in experiment [3]; 99% (active) in experiment [4]; 99.3% (active) in experiment [5]; 99.5% (active) in experiment [6].
For `Cc1ccc2c(O)c3c(cc2c1)C(=O)c1c2c(cc(O)c1C3=O)C1(C)OC(O2)C(O)C(N(C)C)C1O` (stereo not given), the growth inhibition was 86.7% (active) in experiment [1]; 87.9% (active) in experiment [2]; 90.9% (active) in experiment [3]; 87.7% (active) in experiment [4]; 87.8% (active) in experiment [5]; 85.5% (active) in experiment [6].
For the compound `CCOC(=O)c1cc(N(CCCl)CCCl)ccc1OC(=O)CC`, the growth inhibition was 3.95% in experiment [1]; -6.9% in experiment [2]; 19.7% in experiment [3]; -32.2% in experiment [4]; 5.85% in experiment [5]; 30.1% in experiment [6].
Take `COc1cc(C(N)Cc2ccccc2)ccc1O` (stereo not given): the growth inhibition in experiment [1] is -9.85%; in experiment [2], 1%; in experiment [3], -1.25%; in experiment [4], -33.1%; in experiment [5], 26.6%; in experiment [6], 4.6%.
Regarding `O=CC=O`, the growth inhibition in experiment [1] is 33.1%; in experiment [2], 17.6%; in experiment [3], 24.4%; in experiment [4], 21.6%; in experiment [5], 33.9%; in experiment [6] it was 28.4%.
As to `CC1=C/C(=N\[Se]c2ccccc2)C(=O)C(C)=C1`, the growth inhibition in experiment [1] is 43.7%; in experiment [2] it was 27.4%; in experiment [3], 24%; in experiment [4] it was -9.05%; in experiment [5] it was 47.4%; in experiment [6], 36.3%.
Consider `O=C(Cc1ccccc1)OCc1ccco1`, for which the growth inhibition in experiment [1] was 6.9%; in experiment [2], -23.9%; in experiment [3] it was -30%; in experiment [4] it was -41.5%; in experiment [5] it was 13.4%; in experiment [6], -4.7%.
`O=c1oc2ccccc2c(O)c1C(c1ccc(O)cc1)c1c(O)c2ccccc2oc1=O`: the growth inhibition is -1.35% in experiment [1]; 3.1% in experiment [2]; -6.4% in experiment [3]; -2.95% in experiment [4]; -3% in experiment [5]; -33.9% in experiment [6].
As for `CC1=NCCN=C(C)C1[N+](=O)[O-]`, the growth inhibition in experiment [1] is 6.7%; in experiment [2], 10.9%; in experiment [3] it was 39.2%; in experiment [4], 0.55%; in experiment [5], 2.65%; in experiment [6] it was 24.3%.
